Assay [1] has as its system Plasmodium falciparum Sir2 (PF13_0152, Sir2A). Nature of the assay: Plasmodium falciparum Sir2A binding compounds – biochemical, small-molecule microarray, 635 nm fluorescence, primary screen (AID 1098).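 Also: score merges spot fluorescence intensity with its signal-to-noise ratio.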 To be noted: fluorescence 635 nm, higher = more signal.
Assay [2] can be described thus: probe aDKK1 binding to arrayed compounds – biochemical, biotinylated probe, 635/667 nm fluorescence, primary screen (AID 1099).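 Also: score merges 667nm spot fluorescence with signal to noise across triplicate slides.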 To be noted: small-molecule microarray, higher = more signal.
Assay [3] in a line: probe aCHRDL2 binding to arrayed compounds – biochemical, biotinylated probe, 635/667 nm fluorescence, primary screen (AID 1100). To be noted: small-molecule microarray, higher = more signal.
Assay [4] in a line: change in splice reporter luminescence, either direction, cell-based, HEK293, spliceosome inhibition project, primary screen (AID 1101).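 Also: HEK293 cells carrying a splicing-competent luciferase reporter gene; test concentration not given here.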 The conditions noted are these: HEK293 splicing luciferase reporter, 24 h, higher = more signal, called active from +8 up or from −8 down. (In a reporter assay the amount or activity of a reporter protein is the signal.)
The target in assay [5] is Fibroblast growth factor 10 (Homo sapiens) (UniProt O15520). The assay is described as follows: compounds binding fibroblast growth factor 10 – biochemical, small-molecule microarray, 635 nm fluorescence, primary screen (AID 1102). To be noted: FGF10 binding, fluorescence 635 nm, higher = more signal.
For assay [6], the system named is glycogen synthase kinase-3 (GSK3A per assay name; protocol says GSK3B). Nature of the assay: compounds binding glycogen synthase kinase-3 – biochemical, small-molecule microarray, 635 nm fluorescence, GSK3A, primary screen (AID 1103). Also: the record names both GSK3A and GSK3B. The conditions noted are these: fluorescence 635 nm, higher = more signal.
The target of assay [7] is Epidermal growth factor receptor (Homo sapiens) (UniProt P00533). Nature of the assay: compounds binding epidermal growth factor receptor – biochemical, small-molecule microarray, 635 nm fluorescence, primary screen (AID 1104).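 Also: score merges 667 nm emission intensity with spot signal to noise over triplicate slides.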 The conditions noted are these: EGFR binding, higher = more signal.
For assay [8], the target named is Follistatin-related protein 3 (Homo sapiens) (UniProt O95633). The assay is described as follows: compounds binding follistatin-related protein 3 – biochemical, small-molecule microarray, 635 nm fluorescence, primary screen (AID 1105).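 Also: score merges emission near 667 nm and signal to noise per printed spot across three slides.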 To be noted: FSTL3 binding, higher = more signal.
The target of assay [9] is Dickkopf-related protein 1 (Homo sapiens) (UniProt O94907). Nature of the assay: small molecules binding DKK1 protein – biochemical, small-molecule microarray, 635 nm fluorescence scan, primary screen (AID 1106).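 Also: score merges emission near 667 nm with signal to noise over three replicate slides.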 To be noted: higher = more signal.
Assay [10] has as its system Inhibin beta A chain (activin A). The assay is described as follows: small molecules binding activin A – biochemical, small-molecule microarray, 635 nm fluorescence scan, primary screen (AID 1107).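 Also: mouse activin A protein probed at 4.33 µg/mL on printed slides; score merges bound-protein fluorescence near 667 nm with spot signal-to-noise.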 To be noted: INHBA, higher = more signal.
Assay [11] relates to Human papillomavirus type 1a protein E7 (residues 44-93). Nature of the assay: small molecules binding HPV E7 44-93 – biochemical, small-molecule microarray, residues 44-93, 635 nm fluorescence, primary screen (AID 1108).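 Also: E7 fragment applied at 1 µg/mL in TBST for 1 h at 4 C; score combines spot fluorescence with its signal to noise ratio.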 To be noted: fluorescence 635 nm, higher = more signal.
The nature of assay [12]: hepatitis C replication reporter changes, two-sided – Huh7 cells, luciferase reporter, HCV replication inhibitor project, primary screen (AID 1109).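 Also: huh7 hepatoma cells harbouring a luciferase neomycin HCV replicon reporter; luciferase luminescence as measure of HCV replicon replication; test concentration not given here.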 To be noted: Huh7 HCV replicon luciferase reporter, 48 h; higher = more signal.
Assay [13] deals with Left-right determination factor 2 (Homo sapiens) (UniProt O00292). The assay is described as follows: small molecules binding LEFTY2 protein – biochemical, small-molecule microarray, 635 nm fluorescence scan, primary screen (AID 1110). To be noted: higher = more signal.
In assay [14] the target is Calmodulin-1 (Homo sapiens) (UniProt P0DP23). Nature of the assay: small molecules binding calmodulin-1 with EGTA – biochemical, small-molecule microarray, Cy5-labelled CALM1, profiling panel (AID 1111).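 Also: labelled calmodulin applied in Tris saline Tween buffer holding calcium plus EGTA and DTT.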 The conditions noted are these: Cy5-CALM1 binding fluorescence, higher = more signal.
Assay [15] shares this target. The assay is described as follows: small molecules binding Ca-loaded calmodulin-1 – biochemical, small-molecule microarray, Cy5-labelled CALM1, plus calcium, artefact control for SMM control-protein annotation, profiling panel (AID 1112).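 Also: score merges spot fluorescence with signal to noise from triplicate slides.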 The conditions noted are these: Cy5-CALM1 binding fluorescence, higher = more signal.
The nature of assay [16]: probe aWnt5a binding to arrayed compounds – biochemical, biotinylated probe, 635/667 nm fluorescence, primary screen (AID 1113).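 Also: score merges 667 nm fluorescence intensity with signal-to-noise per printed feature.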 To be noted: small-molecule microarray, higher = more signal.
The nature of assay [17]: probe aShh binding to arrayed compounds – biochemical, biotinylated probe, 635/667 nm fluorescence, primary screen (AID 1114).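 Also: probe is biotin-labelled aShh protein from a stem cell growth factor screen; measures binding of labelled protein to compounds printed on the slide; score merges feature fluorescence at 667 nm with signal-to-noise.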 To be noted: small-molecule microarray, higher = more signal.
A short description of assay [18]: probe aNog binding to arrayed compounds – biochemical, biotinylated probe, 635/667 nm fluorescence, primary screen (AID 1115).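 Also: probe is biotinylated aNog protein used at 0.15 µg/mL for 1 h at 4 C; z-score combines 667 nm fluorescence of each spot with its signal to noise.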 The conditions noted are these: small-molecule microarray, higher = more signal.
Assay [19] addresses Torsin-1A-interacting protein 1 (Homo sapiens) (UniProt Q5JTV8). The assay is described as follows: compound microarray binding of lysate hLAP1 – cell lysate, small-molecule microarray, COS7 lysate, 635/667 nm fluorescence, primary screen (AID 1116). To be noted: 635 nm fluorescence, higher = more signal.
The target of assay [20] is Alpha-bungarotoxin (Bungarus multicinctus) (UniProt P60615). Nature of the assay: compounds binding labelled alpha-BTX control protein – biochemical, small-molecule microarray, Alexa647 label, 635/667 nm fluorescence, artefact control for SMM control protein annotation, profiling panel (AID 1117). The conditions noted are these: alpha-BTX-A647 binding fluorescence, higher = more signal.

Structures are written as SMILES. Several values for one entry are separate records, joined by “and”; a condition that tells them apart may be missing. Equal values may be shown once. Activity calls are given as the source filed them.

The record followed here is PubChem BioAssay.

Sequence of Epidermal growth factor receptor (Homo sapiens) (P00533 whole entry, looked up): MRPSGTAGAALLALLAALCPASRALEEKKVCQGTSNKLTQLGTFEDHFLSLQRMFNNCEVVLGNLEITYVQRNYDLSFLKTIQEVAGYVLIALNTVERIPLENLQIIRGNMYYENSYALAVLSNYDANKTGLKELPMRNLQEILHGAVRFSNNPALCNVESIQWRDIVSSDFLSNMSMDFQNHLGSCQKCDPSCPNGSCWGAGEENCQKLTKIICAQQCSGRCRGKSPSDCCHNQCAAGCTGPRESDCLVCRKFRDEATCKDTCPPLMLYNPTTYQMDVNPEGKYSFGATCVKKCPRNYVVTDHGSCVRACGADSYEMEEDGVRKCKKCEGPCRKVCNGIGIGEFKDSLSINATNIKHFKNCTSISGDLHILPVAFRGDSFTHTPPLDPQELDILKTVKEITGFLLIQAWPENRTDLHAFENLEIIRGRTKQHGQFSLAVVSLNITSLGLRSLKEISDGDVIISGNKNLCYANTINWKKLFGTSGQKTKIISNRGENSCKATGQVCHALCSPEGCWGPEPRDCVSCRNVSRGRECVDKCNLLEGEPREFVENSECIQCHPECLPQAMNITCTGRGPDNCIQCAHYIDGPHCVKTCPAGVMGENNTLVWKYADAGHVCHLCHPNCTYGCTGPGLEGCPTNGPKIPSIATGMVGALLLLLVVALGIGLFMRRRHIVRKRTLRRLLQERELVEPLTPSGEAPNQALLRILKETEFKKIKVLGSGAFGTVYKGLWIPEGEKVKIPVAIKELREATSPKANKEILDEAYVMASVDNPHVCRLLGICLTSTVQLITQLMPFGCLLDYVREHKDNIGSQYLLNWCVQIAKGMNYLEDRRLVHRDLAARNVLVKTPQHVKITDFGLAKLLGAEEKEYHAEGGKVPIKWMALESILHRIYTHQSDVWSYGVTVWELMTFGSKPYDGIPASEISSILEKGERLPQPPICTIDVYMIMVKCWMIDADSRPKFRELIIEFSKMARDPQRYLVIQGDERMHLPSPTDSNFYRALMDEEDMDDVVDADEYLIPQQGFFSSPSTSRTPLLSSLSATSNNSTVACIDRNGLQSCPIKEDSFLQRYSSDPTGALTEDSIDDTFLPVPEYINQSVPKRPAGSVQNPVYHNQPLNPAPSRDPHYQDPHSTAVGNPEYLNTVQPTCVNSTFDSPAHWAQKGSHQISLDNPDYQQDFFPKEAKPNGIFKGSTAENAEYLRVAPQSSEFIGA
Sequence of Follistatin-related protein 3 (Homo sapiens) (O95633 whole entry, looked up): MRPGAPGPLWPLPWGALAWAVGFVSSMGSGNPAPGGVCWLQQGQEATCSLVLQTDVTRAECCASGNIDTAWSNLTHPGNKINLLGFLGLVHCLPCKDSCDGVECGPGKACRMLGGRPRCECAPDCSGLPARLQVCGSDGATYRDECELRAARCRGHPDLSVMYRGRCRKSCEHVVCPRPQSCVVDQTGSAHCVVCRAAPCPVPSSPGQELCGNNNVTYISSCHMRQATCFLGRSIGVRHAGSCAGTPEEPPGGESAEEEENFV
Sequence of Fibroblast growth factor 10 (Homo sapiens) (O15520 whole entry, looked up): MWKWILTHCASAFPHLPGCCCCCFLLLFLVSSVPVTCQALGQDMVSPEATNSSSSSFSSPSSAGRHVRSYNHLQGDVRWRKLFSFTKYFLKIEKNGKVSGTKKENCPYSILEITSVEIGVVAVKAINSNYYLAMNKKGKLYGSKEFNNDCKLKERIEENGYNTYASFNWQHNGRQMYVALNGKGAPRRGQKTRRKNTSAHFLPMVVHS
Sequence of Dickkopf-related protein 1 (Homo sapiens) (O94907 whole entry, looked up): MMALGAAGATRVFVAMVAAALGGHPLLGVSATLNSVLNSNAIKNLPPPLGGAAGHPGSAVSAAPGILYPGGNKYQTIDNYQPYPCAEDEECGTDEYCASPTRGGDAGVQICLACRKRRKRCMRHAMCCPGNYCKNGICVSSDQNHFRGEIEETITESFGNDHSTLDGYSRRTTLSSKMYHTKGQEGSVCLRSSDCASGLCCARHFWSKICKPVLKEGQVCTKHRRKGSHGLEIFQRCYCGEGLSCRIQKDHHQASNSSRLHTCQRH
Sequence of Alpha-bungarotoxin (Bungarus multicinctus) (P60615 whole entry, looked up): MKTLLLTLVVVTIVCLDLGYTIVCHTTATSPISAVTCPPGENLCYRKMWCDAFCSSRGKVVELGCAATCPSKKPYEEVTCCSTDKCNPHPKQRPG
Sequence of Torsin-1A-interacting protein 1 (Homo sapiens) (Q5JTV8 whole entry, looked up): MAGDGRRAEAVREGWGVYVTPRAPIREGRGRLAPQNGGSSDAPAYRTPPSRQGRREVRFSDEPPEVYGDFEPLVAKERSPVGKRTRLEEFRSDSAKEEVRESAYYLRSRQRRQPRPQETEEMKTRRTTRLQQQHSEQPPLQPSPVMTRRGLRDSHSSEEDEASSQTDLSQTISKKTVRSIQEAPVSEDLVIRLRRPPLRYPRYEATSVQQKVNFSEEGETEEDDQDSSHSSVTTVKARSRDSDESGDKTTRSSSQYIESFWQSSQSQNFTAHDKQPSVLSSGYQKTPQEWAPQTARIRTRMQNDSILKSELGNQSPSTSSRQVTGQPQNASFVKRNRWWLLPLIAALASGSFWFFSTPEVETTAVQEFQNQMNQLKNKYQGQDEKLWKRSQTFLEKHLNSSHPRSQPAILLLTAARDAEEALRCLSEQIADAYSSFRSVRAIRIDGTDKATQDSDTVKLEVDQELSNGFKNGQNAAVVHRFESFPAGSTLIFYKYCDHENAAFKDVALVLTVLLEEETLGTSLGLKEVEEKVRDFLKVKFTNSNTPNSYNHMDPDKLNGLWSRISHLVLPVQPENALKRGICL
Sequence of Left-right determination factor 2 (Homo sapiens) (O00292 whole entry, looked up): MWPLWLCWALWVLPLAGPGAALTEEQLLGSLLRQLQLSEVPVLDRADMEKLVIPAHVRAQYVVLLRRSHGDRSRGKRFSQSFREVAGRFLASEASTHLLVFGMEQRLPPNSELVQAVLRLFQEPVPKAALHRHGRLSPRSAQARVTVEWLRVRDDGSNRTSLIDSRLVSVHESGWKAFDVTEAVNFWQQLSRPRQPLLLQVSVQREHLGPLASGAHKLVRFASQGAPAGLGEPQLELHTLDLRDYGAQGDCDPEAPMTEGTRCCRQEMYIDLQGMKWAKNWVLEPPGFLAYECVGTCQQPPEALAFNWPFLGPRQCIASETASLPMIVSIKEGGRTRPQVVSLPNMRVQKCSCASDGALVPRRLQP

As to `COC(=O)[C@@]1(Cc2ccccc2)[C@H]2c3cc(C(=O)N(C)C)n(Cc4ccc(C)c(F)c4F)c3C[C@H]2CN1C(=O)c1ccccc1`, the composite z-score in assay [1] was 1.07 and 0.37; in [2], 1.39 and 0.861; in assay [3] it was 1.31 and 1.05; in [5], 0.365 and 1.01; in assay [6] it was 0.22 and 1.32; in assay [7], -0.542 and 0.652. Further, the composite z-score is -0.0958 and 1.42 in [8]; -1.07 and 0.472 in assay [9]; 0.885 and 1.09 in assay [10]; 1.41 and 1.38 in assay [11]; -0.301 and 0.288 in assay [13]; 1.46 and 2.22 in assay [14]. Besides, the composite z-score in [15] is 0.818 and 1.11; in [16], 0.208 and 0.822; in assay [17], 1.91 and -0.279; in assay [18] it was 0.782 and 0.365; in assay [19], 2.24 and 0.536; in assay [20] it was 0.226 and 1.1. Moreover, the z-score in assay [4] is -2.38 (inactive) and -2.61 (inactive); in [12], -3.76 and -2.08.
`C=C(C)C(=O)OC[C@@H]1CN2[C@@H](CC[C@@H](C)[C@@H]2c2ccc(Br)cc2)C(=O)O1`: the composite z-score is 0.913 in [1]; -0.199 in assay [2]; -0.374 in assay [3]; 0.634 in [5]; 0.399 in assay [6]; 0.263 in assay [7]. The composite z-score was 1.08 in assay [8]; 0.872 in [9]; 0.984 in assay [10]; 0.854 in [11]; 0.891 in assay [13]; -0.265 in assay [14]. Further, the composite z-score is -0.157 in [15]; -0.109 in assay [16]; 0.0684 in assay [17]; -0.259 in assay [18]; 0.183 in assay [19]; 0.548 in assay [20]. Moreover, the z-score is -0.46 (inactive) in assay [4] and 0.867 in assay [12].
On to `CCN1C(=O)[C@H]2[C@H]3[C@H](O)[C@H](O)CC(=NOC)[C@@H]3CC[C@H]2C1=O`, for which the composite z-score was 0.767 in [1]; -0.0904 in [2]; -0.0826 in assay [3]; -0.0502 in [5]; -0.595 in [6]; 0.1 in assay [7]. Besides, the composite z-score in assay [8] was -0.0407; in assay [9], 0.179; in assay [10], 0.39; in assay [11] it was -0.524; in [13], 0.256; in assay [14], -0.472. The composite z-score in assay [15] was -0.266; in [16], -0.147; in [17] it was 0.13; in assay [18], -0.122; in assay [19], 0.262; in assay [20] it was 0.178. In addition, the z-score in [4] was 0.302 (inactive); in assay [12], 0.964.
As for `CC(C)CCN1CCc2nc(-c3ccccc3)c3c(c2C1)CO[C@@H](C)C3`, the composite z-score in assay [1] is -0.0208; in assay [2], 0.233; in [3], -0.148; in assay [5], 0.476; in assay [6] it was 0.77; in assay [7] it was 0.516. The composite z-score in assay [8] was 0.579; in [9], 0.689; in assay [10] it was 0.55; in assay [11], 1.35; in assay [13], 0.457; in [14], -0.083. Also, the composite z-score in assay [15] was -0.399; in assay [16], -0.0944; in assay [17], -0.138; in [18] it was -0.036; in [19] it was 0.565; in assay [20], 0.416. Further, the z-score was 0.109 (inactive) in assay [4] and -0.952 in assay [12].
